Screening results deposited in PubChem BioAssay by National Center for Advancing Translational Sciences (NCATS).
Cruzain inh Det: blocks cruzain activity in presence of Triton detergent; AID 1478; purified cruzain, Z-FR-AMC fluorescence, 0.01% Triton; hit rate 0.43% among 200,000; P25779; Potency, µM, for inactives: max response, negative = inhibition, usual class: inhibitors;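 further: plate controls were neutral wells for no effect and buffer without enzyme for full effect; nearly all actives have a fitted effect of over 40% in size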
Target sequence (P25779 123-467 limits assumed): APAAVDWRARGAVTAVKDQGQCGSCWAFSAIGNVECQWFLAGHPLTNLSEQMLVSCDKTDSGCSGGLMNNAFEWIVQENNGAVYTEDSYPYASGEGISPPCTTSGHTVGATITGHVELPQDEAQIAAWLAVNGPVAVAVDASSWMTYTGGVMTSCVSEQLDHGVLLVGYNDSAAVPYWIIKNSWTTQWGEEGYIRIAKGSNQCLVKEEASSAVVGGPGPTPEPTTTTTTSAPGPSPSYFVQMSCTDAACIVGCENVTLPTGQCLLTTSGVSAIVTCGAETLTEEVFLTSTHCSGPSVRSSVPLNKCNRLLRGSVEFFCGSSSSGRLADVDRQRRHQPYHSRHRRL
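15 min RT preincubation of 1.5 nM cruzain with compound, then 2 uM Z-FR-AMC added; kinetic AMC fluorescence, 60 s delta. Triton X-100 0.01%, pH 5.5.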
Cruzain noTriton: inhibitors of Trypanosoma cruzi cruzain without detergent | hit rate 2.3% among 200,000 | purified cruzain, Z-FR-AMC fluorescence, no detergent | P25779 | Potency, µM, for inactives: max response, negative = inhibition, usual class: inhibitors;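 further: plate controls were enzyme without inhibitor for no effect and buffer without enzyme for full effect; nearly all actives have a fitted effect of over 40% in size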
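Purified cruzain at 1.5 nM, pre-incubated 15 min with compound at room temperature in 100 mM sodium acetate pH 5.5, 5 mM DTT, 0.00005% Triton X-100. Reaction started with 2 uM Z-FR-AMC; AMC fluorescence increase over 60 s gives rate.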
* marks the source's active call; other numbers are inactive results; ? = inconclusive; ! = not confirmed by another sample. Compounds with a hit are over-represented: about 2.4% of the library has one in this group of screens. The call rests on the fitted dose curve; in most records, active means well fitted curve in the direction sought with a large enough effect; inconclusive means small, poorly fitted or top-dose-only effect, or another doubt; inactive means no such curve, though single readings can be large; an effect the other way counts as inactive or inconclusive. Potency means the concentration at half of the fitted maximal effect.

SMILES	Cruzain inh Det	Cruzain noTriton
COc1ccc(Br)c(/C=N/NC(=O)COc2ccc(-c3ccccc3)cc2)c1	-2%	20µM*
Cc1cc(Br)ccc1NC(=O)c1cc2c(s1)-c1ccccc1SC2	-7%	7.9µM*
COc1ccc(C2c3c(ccc4ccccc34)Oc3ncn4nc(Cc5ccccc5)nc4c32)cc1OC (configuration not stated)	-2%	?
COc1ccc(OC)c(-c2csc(NC(=O)C3c4ccccc4Oc4ccccc43)n2)c1	1%	20µM*
Cc1c(Cl)cccc1NC(=O)Nc1c[nH]c(=O)[nH]c1=O	2%	20µM*
Cc1cccc(NC(=O)c2ccc(N3CCCCC3)c([N+](=O)[O-])c2)n1	0%	-9%
CCc1ccc2occ(CC(=O)Nc3c(C(=O)Nc4ccc(Cl)cc4)oc4ccccc34)c2c1	-2%	10µM*
CCCCCCC(=O)Nc1nc(C)c(-c2csc(Nc3ccccc3OC)n2)s1	4%	10µM*
C=CCn1c(C)cc(C(=O)COC(=O)CNC(=O)c2ccccc2)c1C	25µM*	20µM*
CSCCC(NC(=O)c1ccc([N+](=O)[O-])cc1Cl)C(=O)OCC(=O)N(C)C (configuration not stated)	-24%	-23%
COc1ccc(-c2cc3ccccc3oc2=O)cc1NC(=O)c1ccc([N+](=O)[O-])o1	-4%	-22%
Cc1[nH]nc(-c2ccc(OCc3cnn(-c4ccccc4)c3)c(C)c2O)c1Oc1ccccc1	8%	13µM*
COc1ccc(Cl)cc1NS(=O)(=O)c1c(C)nc2scc(C)n2c1=O	0%	-1%
O=[N+]([O-])c1ccc(C2Oc3ccccc3C3CC(c4ccccc4)=NN32)s1 (configuration not stated)	-11%	16µM*
c1ccc(Nc2nc(N3CCOCC3)nc(N3CCOCC3)n2)cc1	-5%	-5%
COc1cccc(NC(=O)Cn2c(=O)n(-c3ccc(C)cc3)c(=O)c3ccc(C(=O)NCc4ccco4)cc32)c1	0%	8%
O=C1C2CC=CCC2C(=O)N1c1nc2n(n1)C(c1ccccc1)CC(c1ccccc1)N2 (configuration not stated)	-3%	?
O=C(CSc1nnnn1-c1ccc(Cl)cc1)NC(=O)Nc1ccc2c(c1)OCCO2	-2%	25µM*
COc1ccc(N2CCN(C(=O)Cn3cnc4sc(C)c(S(=O)(=O)N5CCCCC5)c4c3=O)CC2)cc1	-2%	?
COc1ccccc1NC(=O)c1ccc(NS(=O)(=O)c2ccc(F)c(F)c2F)cc1	-1%	-18%
CCOc1ccccc1CNC(=O)c1cc(-c2ccc(OC)cc2)nc2ccc(C(C)C)cc12	0%	-9%
O=C(NCc1cccs1)c1ccc(CSc2nc3ccncc3n2Cc2ccccc2F)cc1	7%	48%
CCNc1ccc(-c2nc(-c3ccco3)no2)cc1[N+](=O)[O-]	-1%	-15%
Cc1cc2nn(-c3cccc4ccccc34)nc2cc1N	-3%	16µM*
Cc1nc(-c2cccc(NS(=O)(=O)c3ccc4ccccc4c3)c2)cs1	-1%	25µM*
SMILES	Cruzain inh Det	Cruzain noTriton
Cc1ccc2c(c1)n([O-])c1c([n+]2=O)CCCC1	6%	-4%
COc1ccc(CNC(=O)CCCN2C(=O)CSc3c2c(C)nn3-c2ccccc2)cc1	-5%	?
O=C(CSc1ccc2ccccc2c1Br)Nc1cccc(S(=O)(=O)NC2=NCCCCC2)c1	-5%	20µM*
CS(=O)(=O)Nc1cccc(-c2cc(NCc3ccccc3)ncn2)c1	-3%	-1%
C=CCCC(=O)Nc1nc(C)c(-c2csc(Nc3cc(Cl)ccc3OC)n2)s1	-4%	16µM*
Cc1ccc(C(=O)c2cnc3ccccc3c2-c2ccccc2)cc1	-1%	5%
CCN(CC)c1ccc(/C=c2\sc3nnc(-c4ccccc4Cl)n3c2=O)cc1	1%	13µM*
Cc1ccc(C)c(OCC(=O)Nc2ccc(S(=O)(=O)Nc3onc(C)c3C)cc2)c1C	-9%	?
CCOc1ccc2[nH]c(=O)c(CN(Cc3ccco3)C(CC)c3nnnn3Cc3ccccc3)cc2c1 (configuration not stated)	-11%	11%
O=C(CSc1nnc(-c2cccc(S(=O)(=O)N3CCCCC3)c2)o1)c1ccc[nH]1	0%	16µM*
CCOc1ccccc1Nc1nc(-c2cccc(Cl)c2)c2c(n1)-c1ccccc1OC2	-15%	13%
CCN(CC)C(=O)C1=C(C)Nc2nc3ccccc3n2C1c1ccc(Cl)cc1 (configuration not stated)	-4%	1%
CCCOc1ccc(/C=N/Nc2ccccc2[N+](=O)[O-])c(OCCC)c1	-2%	?
O=C(CSc1nnc(-c2ccccc2Cl)o1)N1CCCc2ccccc21	-8%	3%
Cc1ccc(S(=O)(=O)c2c(N)n(/N=C/c3ccco3)c3nc4ccccc4nc23)cc1C	-22%	16µM*
CCSc1ncc(Cl)c(C(=O)Nc2c(C(=O)Nc3ccc(Cl)cc3)oc3ccccc23)n1	-2%	-5%
CCc1nnc(NC(=O)CSc2nc3c([nH]c4ccccc43)c(=O)n2-c2ccc(Cl)cc2)s1	-2%	-2%
CCOc1cc(/C=N/NC(=O)CSc2nnc(C)s2)ccc1OCc1ccccc1Cl	-2%	14%
COc1ccc(C(=O)Nc2ccc(-c3cc4ccccc4oc3=O)c(C)c2)cc1OC	-2%	?
CC(=O)N[C@@H](CC(C)C)C(=O)O	-1%	-4%
O=C(Cn1c2ccccc2c(=O)c2cc([N+](=O)[O-])ccc21)Nc1ccccc1Cl	-26%	?
COc1ccc(-c2nc(=S)c3c([nH]2)Oc2ccc(C)cc2C3)cc1O	0%	10µM*
O=C(CSc1ncnc2c1cnn2-c1ccccc1)Nc1ccc2c(c1)OCO2	2%	-7%
COc1ccc(C(=O)[C@]2(C)C=C(c3ccc(OC)cc3)[C@H](C)C2)cc1	2%	4%
Cc1cc(C(=O)Nc2nc(C)c(C(=O)N(C)C)s2)ccc1[N+](=O)[O-]	-4%	-5%
SMILES	Cruzain inh Det	Cruzain noTriton
CCOC(=O)CSc1nc2c([nH]c3ccccc32)c(=O)n1-c1ccc(OCC)cc1	0%	11%
CC1CCN(S(=O)(=O)c2ccc3c(c2)oc(=O)n3CC(=O)NCc2ccc(F)cc2)CC1	-11%	?
COc1cc(/C=N/NC(N)=O)ccc1OCC(=O)Nc1ccc(C)c(C)c1	-5%	-22%
COc1ccc(/C=N/Nc2ccc(C(F)(F)F)cc2[N+](=O)[O-])cc1	-4%	2%
COc1ccc(-c2cc(=O)oc3cc(OCC(=O)c4cccc([N+](=O)[O-])c4)ccc23)cc1	-8%	25µM*
CCCCCCCCCCCCCCCCCCCCCCO	1%	-1%
N#CC(=C(\N)Sc1ccccc1N)/C(C#N)=C(/N)Sc1ccccc1N	-6%	-24%
C=Cn1ccnc1P(=S)(c1ccc(N(C)C)cc1)c1nccn1C=C	0%	?
O=C(NCCc1c[nH]c2ccccc12)C(=O)NCC1OCCCN1S(=O)(=O)c1ccccc1 (configuration not stated)	-4%	25µM*
COC(=O)c1cccc(NC(=O)c2nsc3ccccc23)c1	1%	4%
Nc1c(C(=O)c2ccccc2)sc2c1c(=O)[nH]c(=O)n2-c1ccccc1	-8%	11%
COc1ccc(CNC(=O)C(C)N2Cc3ccccc3C2=O)cc1 (configuration not stated)	-1%	0%
Cc1ccc(/C=N/c2sc3c(c2C#N)CCC3)s1	-3%	-4%
O=C(NNc1nc(-c2ccccc2)c2cc(Br)ccc2n1)c1ccc(S(=O)(=O)N2CCOCC2)cc1	-2%	-3%
